Screens from PubChem.
D2 ag-1: agonists of human D2 dopamine receptor; AID 485358; activation, % at 2 µM; P14416; 0.53% of 340,000 active; HEK293 T-REx D2 cells, calcium flux agonist mode;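 active = activation over 3 SD above normal in the single-dose calcium agonist read, cut at about 30% in these data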
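HEK293 Trex D2 cells, tetracycline-induced, o/n 30 C 5% CO2; no-wash Ca dye, RT 30–90 min; 10-cycle baseline, 23 nl cpd added, kinetic Ca read 180 s; agonist hits = positive Ca response.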
D2 ag-2: activates the human D2 dopamine receptor; 0.084% of 360,000 active; activation, % (test concentration not listed); P14416; AID 624465; DiscoveRx PathHunter D2 beta-arrestin, luminescence, 90 min; 100% = 57 uM dopamine signal; in the data active = activation above about 40%; inconclusive = between about 15% and that limit
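DiscoveRx PathHunter D2 beta-arrestin cells (2,100/well) attached overnight, then compound-stimulated 90 min at 37 C in HBSS/10 mM HEPES/0.1% Tween-20 buffer; beta-galactosidase complementation read by luminescence after 1 h at ambient temperature. Dopamine 57 uM final (EC100) as control.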
D2 PAM-1: potentiates the human D2 dopamine receptor allosterically; P14416; DiscoveRx D2 beta-arrestin cells, luminescence, 90 min; 100% = 57 uM dopamine signal; potentiation, % (concentration not given with the values); 0.23% of 360,000 active; in the data active = potentiation above about 50%; inconclusive = mostly about 30% to 49%
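PathHunter beta-arrestin assay in DiscoveRx D2 cells. Compounds were added with an EC20 of dopamine (50 nM final) for 90 min at 37 deg C. Luminescence was read 1 h after detection reagent, with 57 uM dopamine as the EC100 control.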
D2 antag: antagonists of human D2 dopamine receptor. HEK293 TREx D2 cells, calcium flux, dopamine EC80. inhibition, % at 10 µM. 2% of 340,000 active. AID 485344; in the data active = inhibition above about 30%; inactive = below that, where a call was filed
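Dopamine at EC80 is the agonist stimulus; test compounds precede it by 180 s. Calcium flux read kinetically in a force-coupled, inducible HEK293 T-REx D2 cell line.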
D2 PAM-2: positive allosteric modulators of human D2 dopamine receptor; HEK293 T-REx D2, calcium flux, EC20 dopamine potentiation; 0.34% of 340,000 active; potentiation, % at 10 µM; P14416; AID 485347;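 active = potentiation over 3 SD above the plate norm, cut at about 30% in these data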
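Cells plated with tetracycline inducer and held overnight at 30 C; calcium dye loaded 30–90 min at room temperature; baseline taken, compound added and read 180 s; EC20 dopamine then added and read 180 s.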
B2AR arrestin: recruits beta-arrestin to the human beta2-adrenergic receptor; Potency, µM (highest dose often 46.1 µM), usual class: activators; 0.02% of 330,000 active; beta-arrestin recruitment to beta2AR, cell-based reporter; P07550; AID 492947; active = well fitted activation curve with a large enough effect; inconclusive = small, poorly fitted or top-dose-only effect; note: nearly all actives have a fitted effect of over 65% in size
Target sequence (P07550 whole entry, looked up): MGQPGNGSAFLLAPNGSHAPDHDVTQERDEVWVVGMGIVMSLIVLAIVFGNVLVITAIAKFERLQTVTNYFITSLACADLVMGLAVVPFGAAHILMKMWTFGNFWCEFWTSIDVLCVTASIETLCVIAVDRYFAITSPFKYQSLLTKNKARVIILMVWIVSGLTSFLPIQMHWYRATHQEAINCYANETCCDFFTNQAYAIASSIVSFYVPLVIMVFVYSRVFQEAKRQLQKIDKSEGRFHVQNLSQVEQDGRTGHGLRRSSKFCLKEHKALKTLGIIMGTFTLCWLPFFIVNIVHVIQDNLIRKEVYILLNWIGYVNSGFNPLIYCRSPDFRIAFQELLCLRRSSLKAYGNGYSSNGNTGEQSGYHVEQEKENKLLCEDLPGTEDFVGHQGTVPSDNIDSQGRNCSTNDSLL
Numbers stand for hits; – = inactive; ? = inconclusive; · = no result given. A selection: hits, their analogues and other compounds. The true share with any hit is near 2.4%.

SMILES	D2 ag-1	D2 ag-2	D2 PAM-1	D2 antag	D2 PAM-2	B2AR arrestin
COc1ccccc1/C=C/C(=O)Nc1ccc2c(c1)CCC2	·	–	–	·	·	–
COc1ccccc1CO/N=C/NC(=O)c1c(OC)ccnc1Oc1ccc(F)cc1	–	–	–	37	–	–
COc1ccc(NC(=O)c2ccc3c(c2)C(=O)N(Cc2cccnc2)C3=O)c(OC)c1	–	–	–	–	–	–
CCC(C)c1ccc(NC(=O)Nc2cccnc2)cc1 (stereo not drawn)	–	–	–	–	–	–
Cc1ccc(NCc2nnc(SCC(N)=O)n2CC2CCCO2)c(C)c1 (stereo not drawn)	–	–	–	–	–	–
COc1ccc(-c2nc(NC(=O)c3[nH]c(C)c(C(C)=O)c3C)sc2C)cc1	–	–	–	–	31	–
Cc1cc(C)c2c(n1)nn1c(NCCCN(C)C)cc(C)nc21	–	–	–	–	34.1	–
O=C(NC(Cc1ccccc1)C(=O)O)/C(=C\c1ccco1)NC(=O)c1ccccc1Br (stereo not drawn)	–	–	–	–	–	–
COc1ccc(NC(=O)c2cc(S(=O)(=O)N3CCCC3)cn2C)cc1Cl	–	–	–	38	–	–
COCCOC(=O)c1c(C)oc2ccc(OCc3ccccc3)cc12	–	–	–	64.5	–	–
CCOc1ccc(-c2nc(-c3cccnc3)no2)cc1	–	–	–	–	–	–
CNC(=S)N(CCc1cccc(C)c1)Cc1cc2cc(OC)c(OC)cc2[nH]c1=O	–	–	–	30	–	–
CNC(=O)C1CC(=O)N/C(=N/N=C(\C)c2cccs2)S1 (stereo not drawn)	–	–	–	–	–	–
CCOc1nc(-c2ccccc2)ccc1-c1noc(-c2ccc(C)cc2)n1	–	·	·	·	–	·
COc1cc2[nH]c(C(=O)NCC3CCCO3)cc2c(OC)c1OC (stereo not drawn)	–	–	–	55	–	–
COc1ccccc1C1CCN(Cc2ccccc2Cl)CC1	–	–	–	92	–	–
CC(C)CN(c1ccccc1)S(=O)(=O)c1nnc(NC(=O)c2ccco2)s1	–	–	–	67.8	–	–
O=C(NC(=S)Nc1ccc2oc(=O)ccc2c1)c1cccc(Cl)c1	–	–	–	30	–	–
Cc1cc(C)c(NC(=O)COC(=O)c2cccc3c2C(=O)c2ccccc2C3=O)c(C)c1	–	–	55	–	–	–
Cc1ccc(NC(=S)NC2CCN(Cc3ccccc3)CC2)c(C)c1	–	–	–	46.9	–	–
COc1ccc2c(c1)C(C)CC(C)(C)N2C(=O)Nc1ccccc1 (stereo not drawn)	–	–	–	54.0	–	–
O=C(Cc1ccc([N+](=O)[O-])cc1)Nc1ccc(Cl)cc1	–	–	–	–	–	–
c1ccc(OCCCCN2CCCCC2)cc1	–	–	–	–	–	–
Cc1ccc(N=c2c([N+](=O)[O-])nn(-c3ccccc3)n2O)c(C)c1	–	–	55	–	–	–
CCOC(=O)C1CCCN(C(=O)c2ccccc2SCCOC)C1 (stereo not drawn)	–	–	–	30	–	–
COc1ccc2[nH]c3c(=O)n4c(nc3c2c1)SCC4	–	–	–	–	–	–
O=C(CN1CCC2(CC1)OCCO2)c1ccc2cc[nH]c2c1	–	–	–	–	–	–
CCc1cccc(CC)c1NC(=O)C(CC)n1nc(C)n2c(cc3cc(C)ccc32)c1=O (stereo not drawn)	·	·	·	·	–	·
FC(F)(F)c1nc(-c2ccncc2)ncc1-c1nnnn1-c1ccccc1	–	–	–	58	–	–
